Data on 61 compounds can be found in ChEMBL document CHEMBL3988442, “University of Dundee, Small-Polar-MMV Screening Library” (2021).

The nature of the assay: In vitro enzyme assay to detect hydrolysis of chlorophenol red-beta-D-[…] directly proportional to the number of Toxoplasma stably expressing beta-galactosidase. It is filed as functional, organism-based, Toxoplasma gondii. Set-up: scale not given: in the data most compounds retested in dose-response had high values.

Among all 85,000 compounds or so, about 440 (0.52%) showed an effect of 50% or more. Shown is part of a subset that was picked to be rich in strong results.

Take `CC(C)OCCOCC(O)CN(C)Cc1cccnc1` (stereo unspecified): the “Percent Effect” value (50 µM) is -1.887%.

In the case of `Cc1noc(C)c1CN1CCCC(CS(C)(=O)=O)C1` (stereo unspecified), the “Percent Effect” value (50 µM) is -9.047%.

Take `NCc1cccc(C(F)(F)F)n1`: the “Percent Effect” value (50 µM) is 30.32%. Turning to `CN(C)CC1CN(Cc2nc(-c3ccccn3)no2)CCO1` (stereo unspecified), for the setting “10 µM”, the “Percent Effect” value amounted to 86.82%. `OC(CNC1CCOCC1)c1cccc(OCc2ccccc2)c1` (stereo unspecified): the “Percent Effect” value (10 µM) came out at 6.488%. For `CN(C)[C@H]1CCCCN(C(=O)Cn2cc(Cl)cn2)C1`, the “Percent Effect” value (50 µM) was determined as 95.45%. As for `Cc1nc2c(c(NCc3cnc4c(c3)CCC4)n1)CNC2`, the “Percent Effect” value (10 µM) was -1.27%.

As for `CCN1CC2(CC1=O)CN(Cc1ccoc1)CCN(C(=O)C(C)C)C2` (stereo unspecified), under “10 µM”, the “Percent Effect” value was 73.92%. With `CC1CCCN(Cc2nc(N)nc(N(C)C)n2)C1` (stereo unspecified), for the setting “50 µM”, the “Percent Effect” value was 28.57%. Take `CC[C@H](C)[C@H](N)C(=O)NC`: the “Percent Effect” value (50 µM) is listed as -8.555%. Regarding `Cc1nn(C)c(C)c1CNC(=O)c1cc(NC(=O)C2CC2)n(C)n1`, the “Percent Effect” value (10 µM) is given as 56.77%. As for `COc1cccc2c1N(CC(=O)N1CCC1)CCC2`, for the setting “50 µM”, the “Percent Effect” value is on record as -0.7135%. On the same count and under the same terms, under `CCN(CC)CCOC1CCNCC1` stands -2.471%. Turning to `NC(=O)OCCNC(=O)c1occc1Br`, the “Percent Effect” value (50 µM) was 5.554%.

As for `CCNC(=O)N1CCNCC1`, for the setting “50 µM”, the “Percent Effect” value is 13.83%. With `Cc1cnc(CN2CC3(CCOC3)CCC2=O)cn1` (stereo unspecified), for the setting “50 µM”, the “Percent Effect” value stood at -2.648%. Regarding `O=C1NC(c2cc[nH]n2)Nc2ncccc21` (stereo unspecified), the “Percent Effect” value (50 µM) came out at -9.997%. For the compound `Cc1cc(C(=O)N(C)Cc2ccncc2C)[nH]n1`, the “Percent Effect” value (50 µM) is -2.921%. With `NCc1ccc(N)nc1`, the “Percent Effect” value (50 µM) turned out to be -3.539%. As to `COc1ccc(NC(=O)c2cncc(C)c2)cc1CO`, the “Percent Effect” value (50 µM) is reported as -7.73%. For `Cn1ncc2c(NCc3ccccc3CO)ncnc21`, the “Percent Effect” value (50 µM) is on record as 2.537%.

As to `CCN(CCCN1CCCC1)C(=O)c1cc[nH]n1`, the “Percent Effect” value (50 µM) was determined as -7.801%. Regarding `OCCNc1nccc(-c2c[nH]nc2-c2cccnc2)n1`, the “Percent Effect” value (10 µM) is -8.104%. Consider `Cl.NCCC(=O)Nc1ccc(-c2ccccc2)cc1`, for which, where the note is “10 µM”, the “Percent Effect” value worked out at 10.41%. On the same count and under the same terms, under `Cn1nc(C(=O)NC2CCCC2)cc1NC(=O)C1CC1` stands -6.404%; under `Cc1nn(C)c2c(=O)n(Cc3ccccc3)nnc12`, 61.89%. For the compound `N#CCCNC(=O)CN1CCCCC1`, the “Percent Effect” value (50 µM) was -2.214%.

On to `CN(C(=O)CC(N)c1ccccc1)c1cccc(F)c1` (stereo unspecified), for which the “Percent Effect” value (50 µM) was found to be 3.1%. Regarding `Cc1occc1-c1nc(-c2cccc(CN3CCOCC3)c2)no1`, the “Percent Effect” value (10 µM) is given as 55.09%. Take `Cc1nn(C)c2c(=O)n(C(C)C)c(NCC3CCCO3)nc12` (stereo unspecified): under “10 µM”, the “Percent Effect” value is on record as 6.206%. As to `CCn1ccnc1CN(C)CCC(=O)NC(C)C`, the “Percent Effect” value (50 µM) is reported as 14.34%.

For `CCS(=O)(=O)N(CCc1cccs1)CC(=O)NC`, under “50 µM”, the “Percent Effect” value turned out to be 65.25%.

Take `COC(=O)c1ccc(C(=O)NC2(C#N)CCCC2)cc1`: the “Percent Effect” value (50 µM) is -9.94%. For the compound `O=C1c2ccc(F)cc2C(=O)N1Cc1nnsc1Cl`, the “Percent Effect” value (50 µM) worked out at 52.75%. With `Clc1cnn(CCN2CCN(C3CCNC3)CC2)c1` (stereo unspecified), the “Percent Effect” value (50 µM) came out at 12.09%. On to `CC(C)CC(C)(N)CO` (stereo unspecified), for which, under “50 µM”, the “Percent Effect” value came out at -4.909%.

With `O=C1NCCOc2ccc(Br)cc21`, the “Percent Effect” value (50 µM) was determined as -18.86%. On to `Cc1ccc(C(=O)N2CCN(c3nccn3C)CC2)o1`, for which, where the note is “50 µM”, the “Percent Effect” value is on record as 58.26%. As to `O=C(CCCNC(=O)C1CCCO1)Nc1ccc(Cl)cc1` (stereo unspecified), where the note is “10 µM”, the “Percent Effect” value was 23.23%. As for `O=C(c1cc(C2CC2)n[nH]1)N1CCCC(O)(CO)CC1` (stereo unspecified), under “50 µM”, the “Percent Effect” value stood at 4.237%. With `CC(C)C(=O)Nc1cccc(CN)c1`, the “Percent Effect” value (50 µM) came out at -3.402%.

For `Cc1nnc2n1N=C(c1cccs1)CS2`, where the note is “50 µM”, the “Percent Effect” value is -17.29%. As for `CC(C)(C)OC(=O)NCCC(=O)NCC(O)c1cccc(F)c1` (stereo unspecified), for the setting “10 µM”, the “Percent Effect” value was found to be -9.599%. For `Cc1cc(C)n(CC2CCCN2CCCS(C)(=O)=O)n1` (stereo unspecified), the “Percent Effect” value (10 µM) is 55.61%. Turning to `C=C(C)CNC(C(=O)N1CCOCC1)C(C)C` (stereo unspecified), for the setting “50 µM”, the “Percent Effect” value is -2.491%. As for `Cc1cc(CCC(=O)NCCC(N)=O)ccc1Br`, the “Percent Effect” value (50 µM) was -2.096%.

Turning to `CCCc1nc(NCCc2ccccc2)c2c(n1)c(C)nn2CC`, the “Percent Effect” value (10 µM) is recorded as 68.81%. Same read-out and setting: the same measure for `COC(=O)c1ccc2c(-c3ccnc(NCCO)n3)c[nH]c2c1`: 29.45%; for `CCn1cc(CN(C)S(=O)(=O)c2ccc(C)c(C)c2)cn1`: 6.128%. Turning to `CCN(CC)C(=O)c1ccccc1N(C)S(C)(=O)=O`, the “Percent Effect” value (50 µM) was -4.295%.

Take `O=C(O)C(F)(F)F.O=C1COC2(CCN(Cc3nccs3)CC2)CN1c1ccccc1`: the “Percent Effect” value (10 µM) was -19.73%. Turning to `CC(C#N)CSc1ccccc1NCC(=O)NC1CCCCC1` (stereo unspecified), the “Percent Effect” value (10 µM) is listed as -5.31%. As to `COCCNc1cc(C)nn2cnnc12`, under “10 µM”, the “Percent Effect” value is 70.24%. The same measure, in the same setting: the same measure for `Cc1nn(C)c2c(=O)n(CC(=O)Nc3cc(Cl)cc(Cl)c3)nnc12`: -3.347%. Consider `CC(=O)NC(C)C(=O)Nc1ccc2ccccc2c1` (stereo unspecified), for which, under “50 µM”, the “Percent Effect” value was -30.81%. On the same count and under the same terms, the same measure for `COCCn1cncc1CO`: 5.728%. Still for that read-out and setting: under `CC1c2ccsc2CCN1CCC(=O)NC(N)=O` (stereo unspecified) stands -3.706%; under `Cc1cccc(C(=O)Nc2cccc(O)c2)n1`, 0.8696%. With `CC(Cn1ccnc1)NC(=O)NCc1ccc2c(c1)OCCO2` (stereo unspecified), the “Percent Effect” value (10 µM) is on record as -19.42%.

For the compound `O=C(Cn1cc(Br)ccc1=O)NCC1CCOC1` (stereo unspecified), the “Percent Effect” value (50 µM) was found to be -15.74%. Consider `C(Cc1noc(C2CNC2)n1)OCC1CC1`, for which the “Percent Effect” value (50 µM) turned out to be 84.88%.
